For orientation: IC50 means the concentration needed to halve the response being measured. One may read the inhibition as the drop in the measured response relative to a control, in per cent.

In all, about 2,400 compounds went through this assay and about 1,400 (58%) were called active.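 The calls were made as follows: active = inhibition of 30% or more at any tested dose; inconclusive = primary hits over the limit that were never retested; inactive = the rest.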 So high a share suggests a set chosen from earlier hits. The list shows a part of the results.

IC50 and inhibition data for 104 molecules are collected here from PubChem BioAssay AID624351 (Southern Research Specialized Biocontainment Screening …, 2012).

The test can be described thus: ADP Hunter readout inhibition without MgcRacGAP – biochemical, coupled enzyme counter-screen, artefact control for MgcRacGAP inhibitor project, dose response (AID 624351).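 Also: signal is the ADP detection kit reading of free GDP without any GAP enzyme.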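 As to inhibition: 0% = median positive control wells and 100% = median negative control wells.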 Particulars: fluorescence, no MgcRacGAP; series mostly up to 80 µM. A general note: Counterscreens check selectivity or assay interference.
As for `N#CC(C#N)=C1C=CC=CN1/C(=C\c1ccco1)C(=O)c1ccc(Cl)cc1`, the IC50 result is “inactive”.
Same read-out and setting: the result for `CCOC(=O)C1Nc2ccc(C(=O)O)cc2C2C=CCC12` (centres undefined) reads “inactive”; that for `Cc1ccc2nc(/C(C#N)=C/c3ccc(O)c(O)c3)[nH]c2c1`, 26.8 µM (active).
Still for that read-out and setting: the result for `Cc1ccc(Cl)cc1-c1ccc(C=Nc2ccc(N3CCOCC3)cc2)o1` reads 11.4 µM (active); that for `CCCCN(C)C(=O)C1CCN(Cc2cccc(OCc3ccccc3)c2)CC1`, “inactive”; that for `COc1ccc(S(=O)(=O)/N=C2\C=C(Nc3ccc(O)cc3)C(=O)c3ccccc32)cc1`, 52 µM (active).
Still for that read-out and setting: the result for `CC1(C)OC(C)(C)/C(=C/Nc2ccc(O)cc2)C1=O` reads 22.2 µM (active); that for `O=S(=O)(/N=S1\CC=CCN1S(=O)(=O)c1ccccc1)c1ccccc1` (centres undefined), “inactive”.
For `CC1(C)OC(=O)C(=NNc2ccc(O)cc2)C(=O)O1`, the IC50 was 23.5 µM (active).
As for `O=C1CC(c2ccccc2)CC(O)=C1C=Nc1ccc(O)cc1` (centres undefined), the IC50 was 28.9 µM (active).
Turning to `COc1ccc(CN2CCN(Cc3cccc(F)c3)CC2)cc1OC`, the IC50 entry was “inactive”.
On the same count and under the same terms, the result for `O=C1ON=C(c2ccccc2)/C1=C/c1ccco1` reads “inactive”; that for `Nc1ccc(Nc2nc(-c3ccncc3)cs2)cc1`, 9.43 µM (active).
With `O=C(N/N=C/c1ccc(O)cc1)c1cccc(C(F)(F)F)c1`, the IC50 is 69.2 µM (active).
Same read-out and setting: the result for `COc1cc(/C=C/C(=O)OCC(=O)N(C)Cc2ccccc2)ccc1O` reads 34.7 µM (active); that for `Oc1ccc(CCc2ccccn2)cc1`, 44.9 µM (active); that for `Cc1sc2ncnc(N(C)CCc3ccccn3)c2c1C`, “inactive”.
Same read-out and setting: the result for `COc1cc(-c2nc3ccccn3c2NCC2CCCO2)ccc1O` (centres undefined) reads “inactive”; that for `O=C(CNCc1cccs1)Nc1ccc(N2CCCCCC2)cc1`, “inactive”; that for `Cc1ccc(NC(=O)CCC(=O)N/N=C/c2ccc(O)cc2O)cc1`, 61.8 µM (active).
The same measure, in the same setting: the result for `COC(=O)CCNCCSc1nnc(-c2ccco2)n1Cc1ccccc1` reads “inactive”; that for `O=C(Oc1ccc(N(C(=O)c2ccncc2)S(=O)(=O)c2cccs2)cc1)c1ccncc1`, “inactive”; that for `Cc1c(O)ccc(/C(Cc2ccc3ccccc3n2)=N\O)c1O`, 76.5 µM (active).
Turning to `COc1ccc(CN(C)CCc2ccccn2)cc1OC`, the IC50 result is “inactive”.
Still for that read-out and setting: the result for `COc1cc(/C=N\NC(=O)CC(=O)NCCc2ccccc2)ccc1O` reads 29.2 µM (active); that for `COc1ccc(/C=N/N=C2/NC(=O)C(CC(=O)O)S2)cc1OCc1ccc(Cl)cc1Cl` (centres undefined), “inactive”; that for `COc1ccc(/C=N/NC(=O)CN2CCCCCCC2)c(C)c1C`, “inactive”.
Still for that read-out and setting: the result for `Cc1ccc(NC(=O)CN(C)C2CCCCC2)cc1Br` reads “inactive”; that for `CCOc1cc(/C=N/NC(=O)c2ccc(=O)n(C)c2)ccc1O`, 60.4 µM (active); that for `O=C(Nc1ccccc1Cl)/C(Cl)=C(\Cl)S(=O)c1ccccc1` (centres undefined), “inactive”.
Still for that read-out and setting: the result for `Nc1c(Cl)ncnc1N/N=C/c1ccc(O)cc1` reads 15.1 µM (active); that for `COc1ccc(N2CCN(C(=O)c3ccc(Br)o3)CC2)cc1`, “inactive”; that for `COc1cccc(NC2=C(C#N)C(=O)NC(c3cccc(OC)c3O)S2)c1` (centres undefined), “inactive”.
In the case of `CCc1c(C)nc(N2CCN(c3ccc(OC)cc3)CC2)[nH]c1=O`, the IC50 result is “inactive”.
The same measure, in the same setting: the result for `O=C(CNC(=O)c1ccccc1Br)N/N=C/c1ccc(O)cc1` reads 54.3 µM (active).
Same read-out and setting: the result for `Cc1ccccc1N1C(S)=C(C#N)C(=O)NC1c1cccs1` (centres undefined) reads “inactive”; that for `COc1cc2c(cc1N)-c1ccc(N)cc1C2=O`, 16.5 µM (active).
Still for that read-out and setting: the result for `CC1CCCN(CCOc2ccc3ccccc3c2Br)C1` (centres undefined) reads “inactive”; that for `COc1cc(/C=C/c2ccc3cccc(O)c3n2)ccc1O`, 81.5 µM (active).
With `CCN1CCN(C(C)C(=O)NC2CCCCC2)CC1` (centres undefined), the IC50 result is “inactive”.
Take `CCCCN(CC)CCNC(=O)c1cc2c(-c3ccc(Cl)cc3)nn(C)c2s1`: the inhibition is 22.5% [at 40 µM] (inactive).
For the molecule `COc1cc(/C=C2/C(=O)ON=C2c2ccccc2)ccc1O`, the IC50 result is “inactive”.
The same measure, in the same setting: the result for `O=C(Nc1ccccc1)C1=C(c2ccccc2)S(=O)(=O)CCS1(=O)=O` reads “inactive”.
The same measure, in the same setting: the result for `Nc1cc(Br)c(N)c(Br)c1` reads 10.6 µM (active); that for `COc1cc(/C=N/NC(=O)c2ccc(-n3cccc3)cc2)ccc1O`, 22.3 µM (active); that for `C#CCOCCOCCOCCNc1nc(N2CCN(C(=O)C([C@@H](C)O)n3cc([C@@H](N)CCCCN)nn3)CC2)nc(N2CCN(C(=O)[C@H](CCCN=C(N)N)n3cc(C(N)[C@@H](C)CC)nn3)CC2)n1` (some centres undefined), “inactive”.
Take `COc1cccc(CN2CCC(C(=O)N3CCC(C)CC3)CC2)c1`: the IC50 result was “inactive”.
Still for that read-out and setting: the result for `NC1=NC(=O)S/C1=C\c1ccc(O)cc1` reads 20.2 µM (active); that for `COc1cc(/C=C(\C#N)c2nc3ccccc3[nH]2)cc(OC)c1O`, 27.1 µM (active).
Take `Nc1nc(=S)ss1`: the IC50 result was “inactive”.
On the same count and under the same terms, the result for `Cc1ccccc1SCC(=O)OCC(=O)Nc1ccc(N(C)C)cc1` reads 81.6 µM (active).
On the same count and under the same terms, the result for `COc1cc(C2NC(=O)C(C#N)=C(Nc3cccc(C)c3)S2)ccc1O` (centres undefined) reads “inactive”.
With `CCOc1ccc(CNC2CCCc3ccccc32)cc1` (centres undefined), the IC50 entry was “inactive”.
The same measure, in the same setting: the result for `CC(=O)NN1C(=O)/C(=C\c2ccc(Br)o2)SC1=S` reads “inactive”; that for `COc1cc(/C=N/N2C(=O)c3ccccc3C2=O)ccc1O`, 41.6 µM (active).
The same measure, in the same setting: the result for `O=C(CCCCCNC(=O)c1ccccc1)N/N=C/c1ccc(O)cc1O` reads 71 µM (active).
For `O=C(Nc1ccc(N2CCCCC2)cc1)c1ccccc1`, the IC50 entry is “inactive”.
On the same count and under the same terms, the result for `Nc1ccc2nc(Cc3ccccc3)[nH]c2c1` reads 72.6 µM (active); that for `O=C(c1cccc(F)c1)N1CCN(Cc2cccc(Br)c2)CC1`, “inactive”; that for `Nc1ccc(Nc2ccccc2)c(Cl)c1`, 15.9 µM (active).
In the case of `CCN(CC)c1ccc(NC(=O)c2ccc3c(c2)OCO3)cc1`, the IC50 is 66.8 µM (active).
On the same count and under the same terms, the result for `Oc1ccc(/C=N/Nc2ncnc3nc[nH]c23)cc1` reads 13.2 µM (active); that for `O=C(O)c1ccc(COc2ccccc2C=C2C(=O)c3ccccc3C2=O)cc1`, “inactive”; that for `O=[N+]([O-])c1ccc(N2CCN(c3ccc(O)cc3)CC2)c(Cl)c1`, 40.4 µM (active).
Still for that read-out and setting: the result for `O=c1c2ccc(F)cc2sn1-c1ccccc1` reads “inactive”; that for `Oc1ccc(C2=Nn3c(nnc3-c3ccco3)SC2)cc1O`, 14.2 µM (active); that for `CCOc1ccc(N)cc1OC`, 43.1 µM (active).
Same read-out and setting: the result for `COc1cc(/C=N/NC(=O)c2ccccc2)ccc1O` reads 29.6 µM (active); that for `Cn1cccc1CC(=O)N/N=C/C=C/c1ccco1`, “inactive”.
Consider `COc1cc(/C=N/NC(=O)NC23CC4CC(CC(C4)C2)C3)ccc1O`, for which the IC50 was 56.2 µM (active).
Same read-out and setting: the result for `Cc1ccc(C(C2=C(O)CC(C)(C)CC2=O)C2C(=O)CC(C)(C)CC2=O)o1` (centres undefined) reads “inactive”; that for `O=C1C(SCCO)=C(SCCO)C(=O)c2ccccc21`, “inactive”.
Same read-out and setting: the result for `Cc1ccc2c(C)nc(/N=C(\N)NC(=O)N3c4ccccc4Sc4ccccc43)nc2c1` reads “inactive”; that for `COc1cc(CNc2ccc3[nH]c(=O)[nH]c3c2)ccc1OCc1c(F)cccc1Cl`, “inactive”; that for `COc1cc(/C=C2\SC(=Nc3ccccc3)NC2=O)cc(Cl)c1O`, 82 µM (active).
The same measure, in the same setting: the result for `O=C(/C(=C/c1cccnc1)n1ccnc1)c1ccc(Cl)cc1Cl` reads “inactive”.
`COc1ccccc1N1CCN(CCCOc2ccc(F)cc2)CC1`: the IC50 entry was “inactive”.
The same measure, in the same setting: the result for `CCn1c(=O)c2c3c(sc2n2c(=S)[nH]nc12)CCC3` reads 25 µM (active).
On the same count and under the same terms, the result for `COc1cccc(CNc2ccc(N3CCC(C)CC3)cc2)c1OC` reads 6.68 µM (active); that for `CC(C)n1cc(/C=N/Nc2ccc(Cl)c(C(=O)O)c2)c2ccccc21`, “inactive”; that for `COC(=O)C(C(=O)OC)C(C)C(C(=O)OC)C(=O)OC`, “inactive”.
Consider `CCN1CCN(CC(=O)Nc2nc3ccccc3s2)CC1`, for which the IC50 entry is “inactive”.
On the same count and under the same terms, the result for `CC(=O)N1CCN(c2ccc(NCc3cccc(C)c3)cc2)CC1` reads 7.75 µM (active); that for `Oc1ccc(-c2csc(-c3cccnc3)n2)cc1O`, 11 µM (active).
With `CN(CC(=O)NCc1ccncc1)S(=O)(=O)c1ccc(Cl)cc1`, the IC50 result is “inactive”.
As to `O=C(CNC1CCCCCC1)Nc1ccccc1N1CCOCC1`, the IC50 entry is “inactive”.
With `Cc1ccc(N2C(N)=C(C#N)C3(C(=O)N(C)c4ccccc43)C3=C2CC(C)(C)CC3=O)cc1Cl` (centres undefined), the IC50 result was “inactive”.
In the case of `CCOc1cc(C=NNC(=O)c2cccc(S(=O)(=O)N3CCCC3)c2)ccc1O`, the IC50 was 32.6 µM (active).
Take `CCn1c(SCC(=O)Nc2ccc(N(C)C)cc2)nnc1-c1cccc(C)c1`: the IC50 is 70.3 µM (active).
The same measure, in the same setting: the result for `COc1cccc(C(=O)N2CCN(C3CCCCC3)CC2)c1` reads “inactive”; that for `COc1cc(/C=N/NC(=O)Cc2nnc(NC(=O)c3ccccc3)s2)ccc1O`, “inactive”; that for `O=C(O)c1ccccc1NS(=O)(=O)c1ccc(N/N=C/c2ccc(O)c(O)c2)c([N+](=O)[O-])c1`, 69.8 µM (active).
The same measure, in the same setting: the result for `Cc1nc2ccc(C(=O)Nc3ccc(N(C)C)cc3)cc2s1` reads 58.9 µM (active); that for `Cc1cc(-c2ccccc2)nc2c(Br)c(=O)[nH]n12`, “inactive”; that for `S=c1[nH]nc(-c2cccs2)n1/N=C/c1cccs1`, 59.7 µM (active).
The same measure, in the same setting: the result for `CCc1ccc(O)c(N=Cc2ccccc2O)c1` reads 37.4 µM (active); that for `COc1cc(CNc2ccc(N3CCN(C(C)=O)CC3)cc2)ccc1OCc1ccccc1`, 13.4 µM (active); that for `CC(=O)Nc1ccc(OC(=O)c2ccc(Br)c([N+](=O)[O-])c2)cc1`, “inactive”.
Regarding `OCCN1CCN(Cc2ccc3ccccc3c2)CC1`, the IC50 result is “inactive”.
Consider `COc1ccc(/C=N/n2c(-c3n[nH]c4c3CCC4)n[nH]c2=S)cc1OC`, for which the IC50 was 61.5 µM (active).
Same read-out and setting: the result for `C=CCc1cc(C)ccc1OCCCn1ccnc1` reads “inactive”; that for `Nn1c(=S)[nH]c2sc3c(c2c1=O)CCCC3`, 67.3 µM (active).
On to `O=C(CNCc1ccco1)Nc1ccc(N2CCCCCC2)cc1`, for which the IC50 result is “inactive”.
Still for that read-out and setting: the result for `O=C(N/N=C/c1ccc(O)cc1)c1csc2ccccc12` reads 43.1 µM (active).
